From PubChem BioAssay AID1745853 (National Center for Advancing Translational Sciences (NCATS), 2022)
Several values for one entry are separate records, joined by “and”; a condition that tells them apart may be missing. Identical values can stand only once. In all, about 25,000 compounds went through this assay and about 970 (3.9%) were called active. About 8% were inconclusive and are not listed. No rule for the calls is given here. This excerpt belongs to a sample that is enriched for actives.

Columns and labels:
Experiment in all cases: Primary Screen for Target Class Profiling of Small Molecule Inhibitors of Methyltransferases
[1] = target: Catechol O-methyltransferase (Homo sapiens) (UniProt P21964); conditions: purified enzyme, MTase-Glo SAH luminescence; activity change, negative = inhibition: at 40 µM, stronger effect = lower value; outcome: 40 uM
Sequence of Catechol O-methyltransferase (Homo sapiens) (P21964 whole entry, looked up): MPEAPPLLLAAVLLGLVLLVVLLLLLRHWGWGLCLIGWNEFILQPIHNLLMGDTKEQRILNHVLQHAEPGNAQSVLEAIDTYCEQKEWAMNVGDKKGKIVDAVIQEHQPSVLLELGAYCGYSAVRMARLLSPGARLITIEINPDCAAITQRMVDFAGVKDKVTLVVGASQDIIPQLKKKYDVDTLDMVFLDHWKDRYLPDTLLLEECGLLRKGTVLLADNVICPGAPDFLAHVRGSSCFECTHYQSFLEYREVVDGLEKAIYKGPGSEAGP
Source text: (§1) PI: Matthew D. Hall Ph.D. and Quinlin M. Hanson Ph.D.
(§2) National Center for Advancing Translational Sciences (NCATS)
(§3) National Institute of Health (NIH), Rockville, MD
(§4) Target class profiling (TCP) is a chemical biology approach amenable to investigating understudied biological targets. TCP is achieved by developing a generalizable assay platform and applying it to screen a curated set of compound libraries against representative members of a target class. Small molecule methyltransferases (SMMTase) are a subclass of methyltransferase that act on metabolites to modulate signaling pathways, metabolize xenobiotics, or balance the available methyl pool. We screened four curated libraries totaling 27,574 unique compounds against the SMMTases nicotinamide N-methyltransferase (NNMT), phenylethanolamine N-methyltransferase (PNMT), histamine N-methyltransferase (HNMT), glycine N-methyltransferase (GNMT), catechol O-methyltransferase (COMT), and guanidinoacetate N-methyltransferase (GAMT). The data generated by this TCP can be leveraged for informed tool molecule development. For example, in the associated publication we identified a chemotype of HNMT-selective inhibitors. Additionally, we identified a putative SMMTase-selective inhibitor with potential as a tool molecule for studying broader methyltransferase biology.
(§5) High-through put screening assays were developed at the National Center for Advancing Translational Science (NCATS) for the enzymes NNMT, PNMT, HNMT, GNMT, COMT, and GAMT. Enzymatic activity was measured as a function of SAM cofactor conversion using the MTase Glo kit (Promega) for all enzymes. All assays were performed in 1536-well format with substrates and SAM concentrations at KM values. Enzyme concentration and assay timing were optimized for 10-20% SAM conversion. Initial screening of 27,574 compounds was done as single-point assays using the highest compound concentration (40 uM). […] These compounds were replated in 11-point dose response and assayed against NNMT, PNMT, HNMT, GNMT, COMT, GAMT, and a counter-assay. The IC50 and efficacy (maximal response) values were determined for each dose-response curve. These values are also accounted for in the area under the curve (AUC) values.
(§6) PROTOCOL TABLE (as described by Inglese J, Shamu CE and Guy RK. 2007)
(§7) SEQUENCE No. (e.g., 1, 2, 3, etc.); […] (e.g., Cells, Incubation, Reagent, etc.); VALUE; DESCRIPTION.
(§8) 1; Reagent; 2 uL; SMMTase Enzyme (2x) in reaction buffer, columns 1- 48.
(§9) 2; Reagent; 1 uL; SAM (4x) in reaction buffer, columns 1-48.
(§10) 3; Controls; 23 nL; DMSO in column 4; sinefungin in DMSO (0 uM - 40 uM) in 7-point 1:2 dilution series (n = 2) in column 2.
(§11) 4; Compounds; 23 nL; Columns 5-48.
(§12) 5; Reagent; 1 uL; Substrate (4x) in reaction buffer, columns 2-48.
(§13) 6; Time; 20-30 min; Incubation.
(§14) 7; Reagent; 1 uL; MTase-Glo reagent (5X), columns 1-48.
(§15) 8; Time; 30 min; Incubation.
(§16) 9; Reagent; 5 uL; MTase-Glo Detection reagent, columns 1-48.
(§17) 10; Time; 30 min; Incubation, luminescence evolution.
(§18) 11; Detection; Luminescence; ViewLux uHTS Microplate Imager (PerkinElmer).
(§19) NOTES (numbers refer to Sequence numbers above)
(§20) 1, 2, 5. White Medium Binding Greiner 1536-well plates (Cat #789175-F, Greiner Bio-One, Monroe, NC); Reaction buffer: 50 mM Tris, pH 8.0, 3 mM MgCl2, 1 mM EDTA, 50 mM NaCl, 1 mM DTT, and 0.1 mg/mL BSA. Evaporation was prevented by covering assay plates with metal lids containing holes to allow gas diffusion.
(§21) 1. Six SMMTase were profiled: HNMT, GNMT, PNMT, COMT, NNMT, GAMT
(§22) 5. The corresponding substrate was used for each enzyme: HNMT - 5.3 uM Histamine; GNMT - >500 uM Glycine; PNMT - 16.2 uM Norephinephrine; COMT - 13.7 uM Norephinephrine; NNMT - 3.8 uM Nicotinamide; GAMT - 2.5 uM Guanidinoacetate.6, 8, 10. Room temperature
(§23) 6. Final reaction conditions: 10 nM COMT, 5 uM SAM, 15 uM norepinephrine, 50 mM Tris, pH 8.0, 3 mM MgCl2, 1 mM EDTA, 50 mM NaCl, 1 mM DTT, and 0.1 mg/mL BSA; refer to tables 2 and S1 for specific timing.
8. […]

[2] = target: Glycine N-methyltransferase (Homo sapiens) (UniProt Q14749); conditions: purified enzyme, MTase-Glo SAH luminescence; measured here: GNMT inhibition; at 40 µM; stronger effect = lower value
Sequence of Glycine N-methyltransferase (Homo sapiens) (Q14749 whole entry, looked up): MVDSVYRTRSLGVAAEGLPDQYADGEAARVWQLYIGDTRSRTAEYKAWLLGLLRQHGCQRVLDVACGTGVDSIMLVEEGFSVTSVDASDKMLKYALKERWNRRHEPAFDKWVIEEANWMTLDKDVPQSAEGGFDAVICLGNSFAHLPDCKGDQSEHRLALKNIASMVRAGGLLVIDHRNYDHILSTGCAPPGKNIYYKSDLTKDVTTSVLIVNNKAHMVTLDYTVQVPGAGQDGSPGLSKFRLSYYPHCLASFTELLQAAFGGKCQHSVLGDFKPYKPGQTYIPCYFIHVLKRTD
Source text: as §1, §2, §3, §4, §5, §6, §7, §8, §9, §10, §11, §12, §13, §14, §15, §16, §17, §18, §19, §20, §21, §22, §23
8. […]

[3] = target: Guanidinoacetate N-methyltransferase (Homo sapiens) (UniProt Q14353); conditions: purified enzyme, MTase-Glo SAH luminescence; measured here: GAMT inhibition; at 40 µM; stronger effect = lower value
Source text: as §1, §2, §3, §4, §5, §6, §7, §8, §9, §10, §11, §12, §13, §14, §15, §16, §17, §18, §19, §20, §21, §22, §23
8. […]

[4] = target: Histamine N-methyltransferase (Homo sapiens) (UniProt P50135); conditions: purified enzyme, MTase-Glo SAH luminescence; measured here: HNMT inhibition; at 40 µM; stronger effect = lower value
Sequence of Histamine N-methyltransferase (Homo sapiens) (P50135 whole entry, looked up): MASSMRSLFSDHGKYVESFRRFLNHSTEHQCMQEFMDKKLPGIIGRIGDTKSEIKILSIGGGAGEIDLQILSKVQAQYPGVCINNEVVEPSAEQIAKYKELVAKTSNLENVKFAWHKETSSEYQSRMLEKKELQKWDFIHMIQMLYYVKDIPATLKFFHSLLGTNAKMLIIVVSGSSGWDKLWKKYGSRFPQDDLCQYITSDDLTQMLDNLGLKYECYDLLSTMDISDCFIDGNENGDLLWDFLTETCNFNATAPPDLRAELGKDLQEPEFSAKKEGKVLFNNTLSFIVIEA
Source text: as §1, §2, §3, §4, §5, §6, §7, §8, §9, §10, §11, §12, §13, §14, §15, §16, §17, §18, §19, §20, §21, §22, §23
8. […]

[5] = target: Nicotinamide N-methyltransferase (Homo sapiens) (UniProt P40261); conditions: purified enzyme, MTase-Glo SAH luminescence; measured here: NNMT inhibition; at 40 µM; stronger effect = lower value
Sequence of Nicotinamide N-methyltransferase (Homo sapiens) (P40261 whole entry, looked up): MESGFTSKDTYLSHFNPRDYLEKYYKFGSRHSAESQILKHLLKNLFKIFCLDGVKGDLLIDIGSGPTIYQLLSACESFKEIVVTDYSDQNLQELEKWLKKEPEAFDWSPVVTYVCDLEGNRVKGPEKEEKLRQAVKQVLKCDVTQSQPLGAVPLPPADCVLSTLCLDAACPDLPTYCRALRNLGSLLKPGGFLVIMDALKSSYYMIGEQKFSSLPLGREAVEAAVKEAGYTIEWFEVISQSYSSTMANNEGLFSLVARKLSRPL
Source text: as §1, §2, §3, §4, §5, §6, §7, §8, §9, §10, §11, §12, §13, §14, §15, §16, §17, §18, §19, §20, §21, §22, §23
8. […]

[6] = target: Phenylethanolamine N-methyltransferase (Homo sapiens) (UniProt P11086); conditions: purified enzyme, MTase-Glo SAH luminescence; measured here: PNMT inhibition; at 40 µM; stronger effect = lower value
Sequence of Phenylethanolamine N-methyltransferase (Homo sapiens) (P11086 whole entry, looked up): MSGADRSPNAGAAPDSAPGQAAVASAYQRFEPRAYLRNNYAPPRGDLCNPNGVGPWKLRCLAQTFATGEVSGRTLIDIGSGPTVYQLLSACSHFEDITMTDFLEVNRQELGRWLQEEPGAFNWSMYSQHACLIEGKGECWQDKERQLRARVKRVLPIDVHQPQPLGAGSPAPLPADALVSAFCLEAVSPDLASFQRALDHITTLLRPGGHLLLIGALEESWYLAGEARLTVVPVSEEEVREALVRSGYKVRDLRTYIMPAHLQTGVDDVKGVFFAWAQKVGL
Source text: as §1, §2, §3, §4, §5, §6, §7, §8, §9, §10, §11, §12, §13, §14, §15, §16, §17, §18, §19, §20, §21, §22, §23
8. […]
% is scaled to controls: 0 for no effect and ±100 for the full control effect.

## Cc1nc2c(c(-c3ccc(O)cc3)n1)CN(C(=O)c1ccccc1C)CCC2
[1]
  activity change, negative = inhibition: -2.56% (inactive)
[2]
  activity change, negative = inhibition: -6.74%
[3]
  activity change, negative = inhibition: -3.52%
[4]
  activity change, negative = inhibition: -0.862%
[5]
  activity change, negative = inhibition: -11.6%
[6]
  activity change, negative = inhibition: -8.96%

## COc1ccc(OC)c(CNC(=O)CCn2ccc3cc(S(=O)(=O)N4CCCCC4)ccc32)c1
[1]
  activity change, negative = inhibition: -2.28% (inactive)
[2]
  activity change, negative = inhibition: -4.44%
[3]
  activity change, negative = inhibition: 0.679%
[4]
  activity change, negative = inhibition: -7.33%
[5]
  activity change, negative = inhibition: -15%
[6]
  activity change, negative = inhibition: -3.87%

## CCC(CC)C(=O)NC[C@H]1O[C@@H](CC(=O)N2CCC(C)CC2)[C@H](O)[C@@H]1O
[1]
  activity change, negative = inhibition: 0.159% (inactive)
[2]
  activity change, negative = inhibition: -5.41%
[3]
  activity change, negative = inhibition: -3.2%
[4]
  activity change, negative = inhibition: 0.02%
[5]
  activity change, negative = inhibition: -4.29%
[6]
  activity change, negative = inhibition: -0.431%

## Cc1nn(-c2ccccc2)c2c1C(C)N(C1CCN(C(=O)NC3CCCC3)C1)C2=O (stereo not given)
[1]
  activity change, negative = inhibition: -10.5% (inactive)
[2]
  activity change, negative = inhibition: -9.42%
[3]
  activity change, negative = inhibition: -11.7%
[4]
  activity change, negative = inhibition: -6.3%
[5]
  activity change, negative = inhibition: -12.4%
[6]
  activity change, negative = inhibition: -12%

## CCOc1ccc(N2C(=O)c3cc(-c4ccc(OC)cc4)nn3CC2(C)C(=O)NCc2ccccc2OC)cc1 (stereo not given)
[1]
  activity change, negative = inhibition: 4.86% (inactive)
[2]
  activity change, negative = inhibition: 7.45%
[3]
  activity change, negative = inhibition: 4.82%
[4]
  activity change, negative = inhibition: 9.26%
[5]
  activity change, negative = inhibition: 5.96%
[6]
  activity change, negative = inhibition: 0.163%

## O=C(NCC1CCCCC1)c1cc(-c2cc(Cl)cc(Cl)c2)c2nncn2n1
[1]
  activity change, negative = inhibition: -5.12% (inactive)
[2]
  activity change, negative = inhibition: -8.77%
[3]
  activity change, negative = inhibition: -5.46%
[4]
  activity change, negative = inhibition: -7.54%
[5]
  activity change, negative = inhibition: -13.3%
[6]
  activity change, negative = inhibition: -2.36%

## COc1ccccc1N1CCN(S(=O)(=O)c2cc3c(cc2C)n(C)c(=O)n3C)CC1
[1]
  activity change, negative = inhibition: 8.56% (inactive)
[2]
  activity change, negative = inhibition: 5.66%
[3]
  activity change, negative = inhibition: 0%
[4]
  activity change, negative = inhibition: 4.91%
[5]
  activity change, negative = inhibition: -2.8%
[6]
  activity change, negative = inhibition: 0.426%

## C[C@@H]1CC[C@]2(C(=O)O[C@@H]3O[C@H](CO)[C@@H](O)[C@H](O)[C@H]3O)CC[C@]3(C)C(=CCC4[C@@]5(C)C[C@@H](O)[C@H](O)[C@](C)(C(=O)O)C5CC[C@]43C)[C@@H]2[C@]1(C)O (stereo not given in full)
[1]
  activity change, negative = inhibition: 4.37% (inactive)
[2]
  activity change, negative = inhibition: 6.36%
[3]
  activity change, negative = inhibition: 4.44%
[4]
  activity change, negative = inhibition: 15.1%
[5]
  activity change, negative = inhibition: -9.25%
[6]
  activity change, negative = inhibition: 7.5%

## CCNc1ccnc(N2C[C@H]3CN(C(=O)N(C)C)C[C@@]3(C(=O)O)C2)n1
[1]
  activity change, negative = inhibition: 1.84% (inactive)
[2]
  activity change, negative = inhibition: 0.021%
[3]
  activity change, negative = inhibition: 1.18%
[4]
  activity change, negative = inhibition: 0.65%
[5]
  activity change, negative = inhibition: 1.12%
[6]
  activity change, negative = inhibition: -1%

## CCN(CC)CCCC(C)Nc1ccnc2cc(Cl)ccc12 (stereo not given)
[1]
  activity change, negative = inhibition: 5.5% (active) and -5.08% (active)
[2]
  activity change, negative = inhibition: -0.101% and -1.02%
[3]
  activity change, negative = inhibition: 6.48% and -3.06%
[4]
  activity change, negative = inhibition: -64.7% and -54.2%
[5]
  activity change, negative = inhibition: -4.26% and -11.8%
[6]
  activity change, negative = inhibition: 6.95% and -8.55%

## CCCN1C(=O)c2cc(C(=O)NCc3cc(Br)ccc3OC)nn2CC1(C)C(=O)NC1CCCC1 (stereo not given)
[1]
  activity change, negative = inhibition: -2.6% (inactive)
[2]
  activity change, negative = inhibition: -4.66%
[3]
  activity change, negative = inhibition: -1.16%
[4]
  activity change, negative = inhibition: -1.31%
[5]
  activity change, negative = inhibition: -2.91%
[6]
  activity change, negative = inhibition: -4.59%

## COc1ccccc1CN1C(=O)c2cc3sccc3n2CC1(C)C(=O)NC1CCCC(C)C1C (stereo not given)
[1]
  activity change, negative = inhibition: 4.18% (inactive)
[2]
  activity change, negative = inhibition: 1.88%
[3]
  activity change, negative = inhibition: 0%
[4]
  activity change, negative = inhibition: 3.67%
[5]
  activity change, negative = inhibition: -3.12%
[6]
  activity change, negative = inhibition: 1.29%

## CC1(C)[C@H](Cc2cc(-c3ccccc3)on2)C[C@@H]1NCC1CC1
[1]
  activity change, negative = inhibition: -5.01% (active)
[2]
  activity change, negative = inhibition: -5.31%
[3]
  activity change, negative = inhibition: -6%
[4]
  activity change, negative = inhibition: -40.7%
[5]
  activity change, negative = inhibition: -19.5%
[6]
  activity change, negative = inhibition: -50.1%

## CCCN1C(=O)c2cc(C(=O)N3CCC(C)CC3)nn2CC1(C)C(=O)NC1CCCC1 (stereo not given)
[1]
  activity change, negative = inhibition: -0.787% (inactive)
[2]
  activity change, negative = inhibition: -3.38%
[3]
  activity change, negative = inhibition: 3.26%
[4]
  activity change, negative = inhibition: 4.03%
[5]
  activity change, negative = inhibition: -4.98%
[6]
  activity change, negative = inhibition: -1.07%

## CC1(C)CCC2(C(=O)OC3OC(COC4OC(CO)C(O)C(O)C4O)C(O)C(O)C3O)CCC3(C)C(=CCC4C5(C)CCC(O)C(C)(C(=O)O)C5CCC43C)C2C1O (stereo not given)
[1]
  activity change, negative = inhibition: -56.4% (active)
[2]
  activity change, negative = inhibition: 0%
[3]
  activity change, negative = inhibition: 5.96%
[4]
  activity change, negative = inhibition: 11.8%
[5]
  activity change, negative = inhibition: -7.28%
[6]
  activity change, negative = inhibition: 4.84%
